Assay outcomes from PubChem.
KCNQ2 block – KCNQ2 (rat) channel inhibition | O88943 | CHO-K1 KCNQ2, FluxOR thallium flux, 20 min; stronger effect = lower value | B-score at 10 µM | actives 1.1% (n = 310,000) | AID 2156;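 active = fluorescence ratio B-score at most minus 3 library SDs, with starting brightness B-score within 2 library SDs, cut at about -5.5 in these data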
Target sequence (O88943 whole entry, looked up): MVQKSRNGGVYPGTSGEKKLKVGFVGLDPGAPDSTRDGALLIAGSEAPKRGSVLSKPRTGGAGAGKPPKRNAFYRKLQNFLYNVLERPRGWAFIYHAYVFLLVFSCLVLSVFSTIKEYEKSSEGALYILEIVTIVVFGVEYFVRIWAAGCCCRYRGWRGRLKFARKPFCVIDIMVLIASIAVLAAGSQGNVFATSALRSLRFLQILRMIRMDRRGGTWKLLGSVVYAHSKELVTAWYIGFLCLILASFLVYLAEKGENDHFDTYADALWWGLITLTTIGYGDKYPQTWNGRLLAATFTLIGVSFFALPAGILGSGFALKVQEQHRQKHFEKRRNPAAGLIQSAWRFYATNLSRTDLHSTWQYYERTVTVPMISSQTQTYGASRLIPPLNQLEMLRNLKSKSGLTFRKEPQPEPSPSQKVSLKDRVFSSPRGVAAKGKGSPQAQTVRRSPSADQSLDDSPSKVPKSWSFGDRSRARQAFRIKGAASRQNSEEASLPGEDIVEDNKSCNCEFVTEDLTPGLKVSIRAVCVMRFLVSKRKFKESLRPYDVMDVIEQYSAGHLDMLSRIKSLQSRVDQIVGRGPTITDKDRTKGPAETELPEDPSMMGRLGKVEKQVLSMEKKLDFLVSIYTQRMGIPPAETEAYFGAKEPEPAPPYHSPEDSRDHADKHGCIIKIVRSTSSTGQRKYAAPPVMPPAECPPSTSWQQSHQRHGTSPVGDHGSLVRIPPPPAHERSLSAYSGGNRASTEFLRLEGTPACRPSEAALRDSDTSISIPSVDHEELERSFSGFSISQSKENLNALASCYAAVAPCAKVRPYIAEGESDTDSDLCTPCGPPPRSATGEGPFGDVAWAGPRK
KCNQ2 enhance – enhances the rat KCNQ2 potassium channel. CHO-K1 KCNQ2, FluxOR thallium flux fluorescence; stronger effect = higher value. B-score at 10 µM. actives 0.54% (n = 310,000). AID 2239;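 active = fluorescence ratio B-score at least 3 SD of library B-scores, with initial fluorescence B-score within 3 of them, cut at about 5.3 in these data; same plate scores as AID 2156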;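 note: B-score of peak minus minimum over baseline fluorescence ratio after K+ and Tl+ stimulus; positive B-score means potentiation of KCNQ2 with more thallium influx and brighter signal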
KCNQ2 block conf – rat KCNQ2 channel inhibition, confirmatory screen; shares compounds with KCNQ2 block; KCNQ2-expressing cells, thallium flux; stronger effect = lower value; activity change, negative = inhibition, % at 10 µM; actives 57% (n = 1,000); AID 493025;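 note: 0% = vehicle wells and values are ratio percent relative to vehicle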
KCNQ1 spec – selectivity of KCNQ2 inhibitors against human KCNQ1; activity change, negative = inhibition, % at 10 µM; KCNQ1-expressing cells, FluxOR thallium flux fluorescence; stronger effect = lower value; actives 15% (n = 1,000); AID 493026; shares compounds with KCNQ2 block;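 active = activity change at least 3 SD of negative controls below their mean in both duplicate wells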;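 note: CHO cells stably transfected with KCNQ1 and depolarized by potassium stimulus; peak minus minimum fluorescence over baseline after thallium addition; 0% = vehicle negative control and -100% = blank without thallium stimulus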
CHO parental ctr – KCNQ2 inhibitor counter-screen hit in parental CHO cells. AID 493029. activity change, % at 10 µM. thallium flux counter-screen; stronger effect = lower value. shares compounds with KCNQ2 block. actives 14% (n = 1,000);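 note: 0% = vehicle negative controls with stimulus buffer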
KCNQ2 patch conf – confirmation of rat KCNQ2 potassium channel inhibitors | shares compounds with KCNQ2 block | KCNQ2-expressing cells, automated patch clamp current | calls only at 10 µM | actives 49% (n = 550)
Active calls of the source: *; i = inactive; . = no result given; + = active, no number. Rows were chosen to be rich in hits. Some 1.6% of all compounds tested hit in one or more screens of this group. Unless noted, the rule behind the calls is not given here.

SMILES | KCNQ2 block | KCNQ2 enhance | KCNQ2 block conf | KCNQ1 spec | CHO parental ctr | others
COc1ccc(NC(=O)CN2C(=O)CSC(C)C2=O)cc1 (centres undefined) | i | . | . | . | .
CNC(=O)c1ccc(-c2sc3nc(N4CCOCC4)c4c(c3c2N)CC(C)(C)OC4)o1 | i | 0.03 | . | . | .
Cc1ccc(OCc2nc(C#N)c(N3CCN(Cc4ccccc4)CC3)o2)cc1 | -7.8* | -7.8 | i | i | i
COc1ccc(CCN(C)C(=O)c2cc(-c3ccccc3)nc3ccc(C)cc23)cc1OC | -7.1* | -7.1 | -34%* | -34%* | -26%* | KCNQ2 patch conf=+
Cc1cc(Br)c2[nH]cc(CCNC(=O)c3ccco3)c2c1 | i | . | . | . | .
CCN(CC)S(=O)(=O)c1cc(OC)ccc1N=Nc1ccc(O)c2ncccc12 | i | 2 | . | . | .
O=C(Nc1ncc2c(n1)-c1ccccc1CC2)c1ccc(F)cc1 | i | 4.5 | . | . | .
CC(C)(C)NC(=O)CSc1nnc(-c2ccncc2)n1Cc1ccccc1 | i | 1.8 | . | . | .
COc1cc2c(cc1OC)C(C)N(C(=O)c1cc3c(s1)-c1c(C)cccc1OC3)CC2 (centres undefined) | -6.7* | -6.7 | -36%* | i | i | KCNQ2 patch conf=+
O=C(Cn1ncc2c3ccccc3n(Cc3ccccc3)c2c1=O)NCc1ccco1 | i | 1.8 | . | . | .
C=CCC(O)(CC=C)CNC(=O)c1ccc(OC)c(OC2CCN(C(C)=O)CC2)c1 | i | 0.13 | . | . | .
Cc1ccc(CN2CCN(/N=C/c3cccn3C)CC2)c(C)c1 | i | . | . | . | .
COC(=O)c1ccccc1NC(=O)NCc1c(C)nn(C)c1C | i | 0.09 | . | . | .
CCN(CC)S(=O)(=O)c1ccc(N2CCOCC2)c(NC(=S)NC(=O)c2ccco2)c1 | -7.3* | -7.3 | -34%* | i | i | KCNQ2 patch conf=+
CCN(C(=O)c1ccc2c(=O)n3c(nc2c1)CCCCC3)c1cc(OC)ccc1OC | i | 2.7 | . | . | .
CCc1ccc(CN(C)CC(=O)Nc2sccc2C#N)cc1 | i | . | . | . | .
CCNc1ncnc2c1cnn2C | i | . | . | . | .
CCn1c(CCNC(=O)c2ccc(C)cc2)nnc1SCc1ccc(Cl)c(Cl)c1 | i | . | . | . | .
Cc1cccc(-c2cc(C(=O)N3CCCc4ccccc43)c3ccccc3n2)c1 | -6.8* | -6.8 | -40%* | -42%* | -34%* | KCNQ2 patch conf=i
COc1ccc(NC(=O)Nc2c[nH]c(=O)[nH]c2=O)cc1 | i | 0.36 | . | . | .
Fc1cccc(Cc2noc(CN3CCCCC3CCc3ccccn3)n2)c1 (centres undefined) | i | . | . | . | .
COc1cc2c(cc1OC)C(C)N(C(=O)c1cc3c(s1)-c1ccccc1OC3)CC2 (centres undefined) | -8.4* | -8.4 | i | i | i
Cc1ccc(C)c(-c2cc(C(=O)Nc3nccs3)c3ccccc3n2)c1 | i | . | . | . | .
COc1ccc(NCc2nnc(SCC(=O)c3ccc(OC)cc3)o2)cc1 | i | 0.8 | . | . | .
COc1cc(C(=O)Nc2c(C)cc(C)cc2C)c(Br)c(OC)c1OC | -8.8* | -8.8 | i | i | i
SMILES | KCNQ2 block | KCNQ2 enhance | KCNQ2 block conf | KCNQ1 spec | CHO parental ctr | others
Cc1ccc(NC(=O)CCNS(=O)(=O)c2ccccc2F)cc1S(=O)(=O)N1CCOCC1 | i | 0.38 | . | . | .
O=C(OCc1ccccc1Cl)c1ccccc1C(=O)c1ccccc1 | -8.3* | -8.3 | -36%* | -36%* | -34%* | KCNQ2 patch conf=i
Cc1cc(C)cc(NC(=O)C(OC(=O)Cn2cnc3c2c(=O)n(C)c(=O)n3C)c2ccccc2)c1 (centres undefined) | -9* | -9 | -24%* | i | i | KCNQ2 patch conf=i
CC1CC(C)CN(C(=O)C(Cc2ccccc2)NC(=O)c2ccccc2)C1 (centres undefined) | -7* | -7 | i | i | i
CCOC(=O)N1CCC(n2c(SCC(=O)N3CCC(C)CC3)nc3ccccc3c2=O)CC1 | -7.8* | -7.8 | i | i | i
Nc1cccc(P(=O)(c2ccccc2)c2ccccc2)c1 | i | . | . | . | .
COC(=O)c1ccc(COc2c(F)c(F)cc(F)c2F)o1 | i | . | . | . | .
COc1cccc(C2C(C(=O)Nc3ccc(C)cc3C)=C(C)Nc3ncnn32)c1OC (centres undefined) | -12* | -12 | i | i | i
CCCCOC(=O)C[N+](C)(C)CCOC1CC2CCC1(C)C2(C)C (centres undefined) | i | . | . | . | .
Cc1ccccc1C(=O)N1CCC(C(=O)Nc2ccccn2)CC1 | i | . | . | . | .
Cn1c(N)c(C(=O)COC(=O)C2CC(=O)N(Cc3ccccc3)C2)c(=O)n(C)c1=O (centres undefined) | i | 0.23 | . | . | .
O=[N+]([O-])c1cccc(/C=N/Nc2nc(N3CCCCC3)nc(N3CCCCC3)n2)c1 | -7.7* | -7.7 | -34%* | i | i | KCNQ2 patch conf=i
O=C(COC(=O)Cc1n[nH]c(=O)c2ccccc12)Nc1ccc(Cl)cc1F | i | . | . | . | .
Cc1ccc(F)cc1NC(=O)c1c(-c2ccccc2)noc1C | -8.1* | -8.1 | i | i | i
COc1ccc(C(C(=O)NC2CCCC2)N(C(=O)c2snc(-c3ccc(F)cc3)c2N)c2ccc(F)cc2)cc1 (centres undefined) | i | . | . | . | .
O=C(c1cnc(Cl)c(Cl)c1)N1CCC(Cc2ccccc2)CC1 | i | . | . | . | .
Cc1cccc(CC(=O)NCC(=O)NCc2cc(=O)n(C)c(=O)n2C)c1 | i | 0.94 | . | . | .
Cc1ccccc1OCC(=O)NCCC1=CCCCC1 | -7.3* | -7.3 | i | i | i
COc1ccc(NC(=O)c2cccc(N3C(=O)C4C5C=CC(C5)C4C3=O)c2)cc1Cl (centres undefined) | i | 0.37 | . | . | .
CCC1(CC)C(=O)C2=C3C1[C@H](C(=O)OC)C=C(C(=O)OC)C[C@H]3n1c(=O)n(C)c(=O)n1[C@H]2C (some centres undefined) | i | 0.19 | . | . | .
CN1CCN(CC(O)Cn2c3ccccc3c3ccccc32)CC1 (centres undefined) | i | . | . | . | .
O=C(NCc1cccnc1)C1CC(c2ccccc2Cl)=NO1 (centres undefined) | i | 1.2 | . | . | .
O=C(CN1CCN(Cc2ccccc2)CC1)Nc1ccc(N2CCOCC2)cc1 | i | 0.6 | . | . | .
Cc1ccsc1C(C(=O)NCc1ccccc1)N(C(=O)c1csnn1)c1ccccc1 (centres undefined) | i | 0.05 | . | . | .
COc1ccc(CN(C)C(=O)c2ccc(COc3ccccc3)cc2)c(OC)c1 | i | . | . | . | .
SMILES | KCNQ2 block | KCNQ2 enhance | KCNQ2 block conf | KCNQ1 spec | CHO parental ctr | others
CC(c1ccco1)N(C(=O)c1ccccc1NS(=O)(=O)c1ccc(Cl)c([N+](=O)[O-])c1)c1ccccn1 (centres undefined) | i | . | . | . | .
Cc1nn(C)c(C(=O)N/N=C/c2ccccn2)c1[N+](=O)[O-] | i | 0.06 | . | . | .
Cc1ccc(SCc2cn3c(C)csc3n2)cc1 | -8.1* | -8.1 | i | i | i
OC(CNCc1ccc(Cl)cc1)(c1ccccc1)c1ccc(F)cc1 (centres undefined) | -7.2* | -7.2 | -33%* | -34%* | -32%* | KCNQ2 patch conf=i
O=C(O)c1nc(NCCc2ccccc2)ncc1Cl | i | 0.02 | . | . | .
O=C(c1cccc(-c2nnc(-c3ccccc3)o2)c1)N1CCCCC1 | i | 0.13 | . | . | .
